Bioassay records (PubChem BioAssay)
Rows were chosen to be rich in hits. Some 3% of all compounds tested hit in one or more screens of this group.
p53null 32C kill: selectivity test: cytotoxicity in p53 null cells, permissive temperature; AID 903; Potency, µM (titrated, usually from 46.1 µM), without a hit: at the top dose activity change, negative = cytotoxicity, usual class: cytotoxic; H1299-neo p53 null cells, ATP luminescence, 24 h, 32C; 55,000 compounds, 0.62% hits;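 further: potency means the concentration at half of the fitted maximal effect; 0% = DMSO only and -100% = full killing by 100 µM tamoxifen; nearly all actives have a fitted effect of over 55% in size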
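We seeded p53-null H1299-neo cells, incubated them overnight at 37C, and added compounds across a range up to 46 uM. After 24 hours at 32C, ATP reagent was applied for 20 min at room temperature and luminescence recorded.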
S16 viability: S16 Schwann cell cytotoxicity; S16 Pmp22-F2sN Schwann cells viability, CellTiter-Glo, 24 h; Potency, µM (doses to about 57.5 µM), without a hit: at the highest dose activity change, negative = cytotoxicity, actives largely listed as cytotoxic; 43,000 compounds, 0.48% hits; AID 1508642; further: potency means the concentration at half of the fitted maximal effect; on the % scale 0 is the no-effect control and ±100 the full control effect; nearly all actives have a fitted effect of over 65% in size
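S16 Pmp22-F2sN Schwann cells (500-1,000/well) in phenol-red-free DMEM with 10% FBS received 23 nL compound by pin tool for 24 h at 37 °C. Viability was then read as CellTiter-Glo luminescence after 15 min at room temperature.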
p53null 39C kill: selectivity test: cytotoxicity in p53 null cells, nonpermissive temperature. AID 904. H1299 p53-null (neo) cells, 39C, ATPlite viability, 24 h. 55,000 compounds, 0.97% hits. Potency, µM (titrated, usually from 46.1 µM), inactives show at the top dose activity, negative = cell killing, actives largely listed as cytotoxic;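 further: potency means the concentration at half of the fitted maximal effect; 0% = DMSO only and -100% = full killing by 100 µM tamoxifen; nearly all actives have a fitted effect of over 50% in size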
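Cells seeded at 600/well, 37C overnight. Compound added (up to 46 uM), plates shifted to 39C for 24 hr. ATPlite added, luminescence read after 20 min at room temperature.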
mTORC1 inh: inhibitors of mTORC1 signaling in Tsc2-/- p53-/- MEF cells | Tsc2-/- p53-/- MEF, phospho-rpS6 immunofluorescence/PI, 24 h | Potency, µM (doses to about 38.3 µM), inactives show top-dose activity change, negative = inhibition, actives largely listed as inhibitors | 44,000 compounds, 0.78% hits | AID 493208;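 further: potency means the concentration at half of the fitted maximal effect; plate controls were DMSO for no effect and rapamycin for full effect; nearly all actives have a fitted effect of over 50% in size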
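Immunofluorescence of rpS6 phosphorylation in Tsc2-/-, p53-/- MEFs after 24 h compound exposure, normalized to propidium iodide signal. Activity is expressed as % positive cells, thresholded with 7.5 nM rapamycin.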
OvCa metastasis: inhibitors of ovarian cancer cell adhesion and invasion in omental model. SKOV3ip1-GFP adhesion/invasion on 3D omental model, fluorescence. Potency, µM (highest dose often 45.8 µM), for inactives: at the top dose activity change, negative = inhibition, actives largely listed as inhibitors. 46,000 compounds, 0.1% hits;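 further: potency means the concentration at half of the fitted maximal effect; plate controls were DMSO wells for no effect and tomatine positive control wells for full effect; nearly all actives have a fitted effect of over 65% in size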
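Adhesion/invasion was scored as fixed GFP-labeled SKOV3ip1 cell counts (488/509 nm), normalized to DMSO and tomatine controls. Cancer cells in serum-free medium, with four compound doses (0.36-46 umol/L), sat 2 hr at RT then 16 hr at 37 C on a 48 hr fibroblast/mesothelial/ECM culture.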
PMP22 txn: modulators of PMP22 gene transcription in S16 Schwann cells; 43,000 compounds, 2% hits; Potency, µM (highest dose often 57.5 µM), for inactives: top-dose activity change, negative = inhibition, usual class: inhibitors; S16 Pmp22-F2sN Schwann cells (luciferase reporters placed in the Pmp22 gene), FLuc/NLuc coincidence luminescence, 24 h; active means clear falling dose curves in both reporters; inconclusive means both reporters move, but less clearly or upward; inactive means either reporter flat; the % is the NLuc reporter signal; further: potency means the concentration at half of the fitted maximal effect; on the % scale 0 is the no-effect control and ±100 the full control effect
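Reporter cells (S16 Pmp22-F2sN, 500–1,000 per well) exposed to compounds for 24 h, 37C, 5% CO2; lysis with FLuc read after 10 min, then Stop&Glo and NLuc read after 10 min.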
NLuc saturating: NanoLuc enzyme inhibition artifact for PMP22 screen | shares compounds with PMP22 txn | Secreted NLuc enzyme (filtered S16 cell medium), Nano-Glo luminescence | Potency, µM (titrated, usually from 57.5 µM), for inactives: top-dose activity change, negative = inhibition, usual class: inhibitors | 690 compounds, 4% hits | AID 1508638; further: potency means the concentration at half of the fitted maximal effect; on the % scale 0 is the no-effect control and ±100 the full control effect
NLuc Km counter: NanoLuc inhibition at Km substrate, PMP22 artifact check; shares compounds with PMP22 txn; secreted NLuc enzyme, coelenterazine luminescence, Km conditions; Potency, µM (titrated, usually from 57.5 µM), inactives show at the top dose activity change, negative = inhibition, hits mostly inhibitors; 690 compounds, 5% hits; further: potency means the concentration at half of the fitted maximal effect; on the % scale 0 is the no-effect control and ±100 the full control effect
FLuc counter: counter-screen for PMP22 expression modulators: firefly luciferase inhibition; 690 tested, under 10 active; Potency, µM (top dose mostly 57.5 µM), inactives show at the top dose activity, negative = inhibition, actives largely listed as inhibitors; AID 1508640; shares compounds with PMP22 txn; purified P. pyralis FLuc, luminescence, 10 min; further: % of control where 0% means no effect
Target sequence (P08659 whole entry, looked up): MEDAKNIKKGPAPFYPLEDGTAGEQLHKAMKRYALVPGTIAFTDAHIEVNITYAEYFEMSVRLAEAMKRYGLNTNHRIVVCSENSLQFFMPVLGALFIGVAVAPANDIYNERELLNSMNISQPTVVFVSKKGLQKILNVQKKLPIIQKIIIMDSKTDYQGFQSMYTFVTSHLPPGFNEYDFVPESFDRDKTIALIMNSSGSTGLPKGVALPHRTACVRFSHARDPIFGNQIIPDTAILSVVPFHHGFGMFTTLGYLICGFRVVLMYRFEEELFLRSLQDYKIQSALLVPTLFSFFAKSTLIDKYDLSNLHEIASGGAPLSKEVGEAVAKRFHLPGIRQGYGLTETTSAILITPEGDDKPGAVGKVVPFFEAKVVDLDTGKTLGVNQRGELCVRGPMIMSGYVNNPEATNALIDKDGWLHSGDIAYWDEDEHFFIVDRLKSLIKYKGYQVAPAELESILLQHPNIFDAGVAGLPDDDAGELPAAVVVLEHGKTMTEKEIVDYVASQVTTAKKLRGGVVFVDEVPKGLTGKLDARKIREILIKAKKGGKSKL
S16 viab conf: S16 Schwann cell cytotoxicity, confirmatory. shares compounds with PMP22 txn. S16 Schwann cells viability, CellTiter-Glo ATP luminescence, 24 h. Potency, µM (titrated, usually from 57.5 µM), for inactives: at the highest dose activity change, negative = viability loss, actives largely listed as cytotoxic. 690 compounds, 7% hits. AID 1508641; further: potency means the concentration at half of the fitted maximal effect; on the % scale 0 is the no-effect control and ±100 the full control effect
PMP22 txn conf: confirmation of modulators of PMP22 gene transcription in S16 cells; Potency, µM (titrated, usually from 57.5 µM), inactives show at the top dose activity change, negative = inhibition, hits mostly inhibitors; S16 Schwann cells Pmp22-F2sN, dual luciferase, 24 h; shares compounds with PMP22 txn; 690 compounds, 22% hits; active means clear falling dose curves in both reporters; inconclusive means both reporters move, but less clearly or upward; inactive means either reporter flat; the % is the FLuc reporter signal; further: potency means the concentration at half of the fitted maximal effect
PMP22 prot conf: confirmation of modulators of rat PMP22 protein expression; Potency, µM (series often up to 27.9 µM), for the others: top-dose activity change, negative = inhibition, actives largely listed as inhibitors; S16 Schwann cells Pmp22-HiBiT, luminescence, 48 h; 95 tested, under 10 active; AID 1508647; shares compounds with PMP22 txn
Target sequence (P25094 whole entry, looked up): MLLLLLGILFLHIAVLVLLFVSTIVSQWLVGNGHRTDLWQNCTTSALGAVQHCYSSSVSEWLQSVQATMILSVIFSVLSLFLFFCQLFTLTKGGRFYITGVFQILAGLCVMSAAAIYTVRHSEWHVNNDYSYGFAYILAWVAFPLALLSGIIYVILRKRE
Numbers without * were called inactive; i = inactive; ? = inconclusive; . = no result shown. Unless noted, the call rests on the fitted dose curve; in most records, active means well fitted curve in the direction sought with a large enough effect; inconclusive means small, poorly fitted or top-dose-only effect, or another doubt; inactive means no such curve, though single readings can be large; an effect the other way counts as inactive or inconclusive.

SMILES	p53null 32C kill	S16 viability	p53null 39C kill	mTORC1 inh	OvCa metastasis	PMP22 txn	NLuc saturating	NLuc Km counter	FLuc counter	S16 viab conf	PMP22 txn conf	others
Cc1ccc(CNC(=O)c2ccc(Nc3nc4ccccc4n4nnnc34)cc2)cc1	2.9%	?	-7.0%	?	1.4%	8µM*	-4.9%	-1.0%	-15.4%	?	9.93µM*	PMP22 prot conf=?
O=c1[nH]c2ccc(Cl)cc2c(N[C@@H]2CN3CCC2CC3)c1-c1nc2ccccc2[nH]1	.	.	.	.	39.4%	.	.	.	.	.	.
COc1cccc(-n2c(SCC(=O)c3ccc(Cl)cc3)nc3c([nH]c4ccccc43)c2=O)c1	?	?	18.5%	-5.5%	4.2%	10µM*	0.6%	3.9%	-5.8%	?	10.9µM*	PMP22 prot conf=-16.0%
CCOc1ccc(/C=C/c2nc(C#N)c(NCc3ccccc3)o2)cc1	-14.6%	-19.4%	?	?	i	?	-2.4%	-1.2%	-2.8%	11.0%	-18.4%
Cc1ccc(-n2c(/C=C\c3ccc(F)c(F)c3)nc3ccccc3c2=O)c(C)c1	4.2%	?	25.8%	6.0%	-0.8%	8.91µM*	-2.6%	-2.6%	2.3%	-5.8%	?
C[C@H]([C@H](O)CCC(C)(C)O)[C@H]1CC[C@@]2(O)C3=CC(=O)[C@@H]4C[C@@H](O)[C@@H](O)C[C@]4(C)[C@@H]3CC[C@]12C	.	.	.	.	-8.6%	.	.	.	.	.	.
CCCCOc1ccc(CN2C(=O)C(=O)c3cc(C)ccc32)cc1OC	27.6%	?	20µM*	?	16.1%	8.8µM*	-16.1%	-1.0%	-1.5%	-6.9%	?
CN1CCN(c2oc(-c3ccc(COc4ccccc4)o3)nc2C#N)CC1	-11.6%	0.0%	-16.8%	-13.6%	-21.0%	35.4%	.	.	.	.	.
C[C@]12CC[C@H]3[C@@H](CCC4=CC(=O)CC[C@@]43C)[C@H]1CC[C@H]2OC(=O)CCC1CCCC1	.	.	.	.	-18.7%	.	.	.	.	.	.
Cc1oc(-c2ccccc2Cl)nc1CN1C(=O)CN=C(c2ccccc2)c2cc(Cl)ccc21	10.9%	?	-8.7%	-8.2%	1.0%	?	.	.	.	.	.
CCN(CC)C(=O)c1ccc(C2=CC3(CCNCC3)Oc3cccc(O)c32)cc1	.	.	.	.	-7.2%	.	.	.	.	.	.
CCN1C[C@]2(OC(=O)c3ccccc3NC(C)=O)CC[C@H](OC)[C@@]34[C@H]5CC6[C@@H](OC)C[C@](O)(C(C[C@@H]23)[C@@H]14)[C@@]5(O)[C@@H]6OC	.	.	.	.	-1.2%	.	.	.	.	.	.
CCCOC(=O)c1c(C)oc2c1cc(NS(=O)(=O)c1ccc(OCC)cc1)c1ccccc12	-3.8%	1.4%	?	?	i	8.91µM*	-5.7%	2.7%	-7.2%	11.6%	?
CCOc1ccc(NC(=O)CSc2oc(-c3ccccc3)nc2S(=O)(=O)c2ccc(Cl)cc2)cc1	?	5.5%	10µM*	?	-0.8%	10µM*	?	?	2.9%	?	19.3µM*
